The values that follow come from PubChem BioAssay AID1851 (National Center for Advancing Translational Sciences (NCATS), 2009).

In all, about 16,000 compounds went through this assay and about 5,800 (36%) were called active. About 23% were inconclusive and are not listed. Calls follow the shape of the dose curve; as a rule, active = well fitted curve in the direction sought with a large enough effect; inconclusive = small, poorly fitted or top-dose-only effect, or effect the other way; inactive = no such curve, though single readings can be large or run the other way. The list shows a part of the results. Square brackets hold non-standard residues; d marks the D form. Peptide text beside a SMILES is read from it.
% is scaled to controls: 0 for no effect and ±100 for the full control effect.

The target of the assay is Cytochrome P450 2C19 (Homo sapiens) (UniProt P33261). The assay can be described thus: Cytochrome panel assay with activity outcomes. The settings on record: recombinant CYP, pro-luciferin dealkylation, luminescence, p450-cyp2c19; series mostly up to 57.1 µM; activity, negative = inhibition: at the top concentration.
Cytochrome P450 2C19 (Homo sapiens), sequence (P33261 whole entry, looked up): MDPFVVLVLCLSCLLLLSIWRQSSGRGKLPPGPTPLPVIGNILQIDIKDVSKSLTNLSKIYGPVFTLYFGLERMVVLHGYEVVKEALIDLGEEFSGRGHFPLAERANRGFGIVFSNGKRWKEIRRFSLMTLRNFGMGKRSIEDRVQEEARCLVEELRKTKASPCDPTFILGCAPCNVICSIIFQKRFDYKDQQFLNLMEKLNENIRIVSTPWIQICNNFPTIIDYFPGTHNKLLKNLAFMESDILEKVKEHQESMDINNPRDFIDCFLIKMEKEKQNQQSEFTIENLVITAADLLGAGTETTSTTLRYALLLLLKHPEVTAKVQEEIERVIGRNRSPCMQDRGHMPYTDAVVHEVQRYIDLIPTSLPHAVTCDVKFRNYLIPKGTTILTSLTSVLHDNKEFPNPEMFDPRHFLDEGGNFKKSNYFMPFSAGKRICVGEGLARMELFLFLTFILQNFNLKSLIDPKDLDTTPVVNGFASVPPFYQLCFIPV
As to `CN(Cc1ccco1)c1ccnc(-c2cccnc2)n1`, the AC50 is 6.31 µM (active).
On the same count and under the same terms, the figure for `O=C(CSc1cccc2cccnc12)OCC(=O)c1ccccc1` is 10 µM (active).
On the same count and under the same terms, the figure for `COc1ccc(-n2c(=O)c(-c3cccs3)nc3cncnc32)cc1` is 15.8 µM (active).
On to `CCNc1ncc2ncc(=O)n(C3CC3)c2n1`, for which the “activity, negative = inhibition” value was -16.6% (inactive).
Same read-out and setting: the figure for `O=[N+]([O-])c1ccc(N2CCOCC2)nc1` is -21.3% (inactive).
`CCS(=O)(=O)c1ccc2c(c1)N(S(C)(=O)=O)CC(C(=O)NCCOC)O2` (centres undefined): the “activity, negative = inhibition” value is -18.7% (inactive).
As for `COc1cc(CNC(C)(C)CO)ccc1OCC(=O)Nc1ccc(Br)cc1`, the AC50 is 22.4 µM (active).
For `CC(C)CO/N=C1/C[C@@H](O)[C@@H](O)[C@@H]2[C@@H]3C(=O)N(Cc4ccc5c(c4)OCO5)C(=O)[C@H]3CC[C@@H]12`, the “activity, negative = inhibition” value is -22.9% [at 11.4 µM] (inactive).
In the case of `O=C(CN1CCN(S(=O)(=O)c2ccc(Cl)cc2)CC1)Nc1ccc2c(c1)OCO2`, the AC50 is 2.82 µM (active).
In the case of `COC(=O)C1=C(C)N=C2SC(C)C(=O)N2C1/C=C/c1ccccc1` (centres undefined), the AC50 is 5.01 µM (active).
For `Cc1ccc(CNC(=O)Cc2csc(Nc3nc(=S)[nH]c4ccccc34)n2)cc1`, the concentration at half-maximal activity (AC50) was 2.24 µM (active).
For the compound `Cc1ccc(NCC(=O)N/N=C\c2ccc([N+](=O)[O-])o2)cc1`, the AC50 was 8.91 µM (active).
Same read-out and setting: the figure for `O=C(N/N=C1\CCCc2ccccc21)c1ccc([N+](=O)[O-])cc1Cl` is 4.47 µM (active).
Turning to `CC(C)N1CCN(c2ccncc2S(=O)(=O)N2CCCCC2)CC1`, the activity, negative = inhibition is -23.9% [at 11.4 µM] (inactive).
In the case of `CC(=O)N1CCN(c2nc(C)nc3sc4c(c23)CCC(C)C4)CC1` (centres undefined), the AC50 was 4.47 µM (active).
As to `C/C(CC(=O)NC1CCCC1)=N\NC(=O)Cc1cccs1`, the “activity, negative = inhibition” value is -1.91% (inactive).
For `O=c1c(CCc2ccccc2)nc2cncnc2n1Cc1ccccc1Cl`, the AC50 was 5.01 µM (active).
Regarding `CC(=O)c1cnc2c(C(=O)O)cnn2c1C`, the “activity, negative = inhibition” value was -3.66% (inactive).
On the same count and under the same terms, the figure for `CC(C)NCC[C@@H](O)c1cc2ccccc2o1` is 31.3% [at 11.4 µM] (inactive).
Consider `CCOC(=O)N/N=C/c1ccc(F)cc1`, for which the “activity, negative = inhibition” value was -26% (inactive).
For `Cc1ccc(S(=O)(=O)NC(=O)CSc2nc3ccccc3s2)cc1`, the “activity, negative = inhibition” value is -26.7% (inactive).
With `COC(=O)C1=C(NC(=O)c2cccc(OC)c2)CCS1`, the AC50 was 14.1 µM (active).
In the case of `Cc1cc2c(ncn2Cc2ccccc2)c([N+](=O)[O-])c1C`, the AC50 is 4.47 µM (active).
In the case of `COc1ccc(N2CCN(S(=O)(=O)c3ccc4c(c3)CCCC4)CC2)c([N+](=O)[O-])c1`, the AC50 is 2 µM (active).
Take `CSc1nc2ccccc2cc1/C=C(\C#N)c1cccc(Cl)c1`: the AC50 is 15.8 µM (active).
Same read-out and setting: the figure for `c1ccc2c(CSCCc3ccncc3)cccc2c1` is 0.0794 µM (active).
Take `O=C(c1coc2ccccc2c1=O)N1CCN(c2cccc(C(F)(F)F)c2)CC1`: the AC50 is 14.1 µM (active).
Regarding `Clc1cc2c(c(CSC3=NCN(CC4CC4)CN3)c1)OCOC2`, the activity, negative = inhibition was 10.2% [at 11.4 µM] (inactive).
Still for that read-out and setting: the figure for `CC(C)(C)c1ccc(-c2nnc(SCc3ccc(Cl)cc3)n2-c2cccc(C(F)(F)F)c2)cc1` is -28.9% [at 11.4 µM] (inactive).
For `O=C(O)/C=C\C(=O)Nc1ccccn1`, the activity, negative = inhibition was 14.6% [at 11.4 µM] (inactive).
Same read-out and setting: the figure for `CCN1C(=O)[C@H]2[C@H]3[C@H](O)[C@H](O)C/C(=N/O[C@@H](C)c4cn([C@H]5COC[C@H]5O)nn4)[C@@H]3CC[C@@H]2C1=O` is 27.9% [at 11.4 µM] (inactive).
As for `O=C(NC1(C(F)(F)F)C(=O)Nc2c1c(=O)[nH]c(=O)n2-c1ccc(F)cc1)c1cccnc1` (centres undefined), the “activity, negative = inhibition” value was -21.4% (inactive).
Regarding `Cc1ccc(C(c2ccc(C)o2)c2cccc([N+](=O)[O-])c2O)o1`, the concentration at half-maximal activity (AC50) is 3.55 µM (active).
For the compound `NS(=O)(=O)c1ccc(N=C2C(=O)Nc3ccccc32)cc1`, the activity, negative = inhibition is -2.67% [at 11.4 µM] (inactive).
For the compound `Cn1c(=O)c2c(n(Cc3ccccc3)c1=O)NC(=O)C2CC(=O)NCc1cccc(Cl)c1` (centres undefined), the “activity, negative = inhibition” value was 13.5% (inactive).
Still for that read-out and setting: the figure for `C[C@]1(c2ccccc2)OC(C(=O)O)=CC1=O` is -35.6% (inactive).
For `COc1ccccc1NCc1nnc(SCC(=O)N/N=C/c2ccco2)n1-c1ccc(Cl)cc1Cl`, the AC50 is 4.47 µM (active).
`COc1ccc(N(C(=O)COc2ccccc2OC)S(=O)(=O)c2ccc(C)cc2)cc1`: the AC50 is 5.01 µM (active).
Same read-out and setting: the figure for `C/C(=N\OC(=O)NC1CCCCC1)c1sc(-c2ccccc2)nc1C` is 5.62 µM (active).
With `Nc1nc(C(=O)O)c(N=Nc2ccccc2)c(=O)[nH]1`, the “activity, negative = inhibition” value was -7.57% [at 11.4 µM] (inactive).
The same measure, in the same setting: the figure for `NCCC(=O)O` is 20.3% (inactive).
As to `O=C(O)c1cc(=O)c2c(OCC(O)COc3cccc4oc(C(=O)O)cc(=O)c34)cccc2o1`, the activity, negative = inhibition was -4.86% [at 25.6 µM] (inactive).
Regarding `COC(=O)[C@@H]1CC[C@H](C)[C@@H](c2ccc(C)cc2)N1C(=O)c1ccc(/C=N\O[C@@H](C)CN2CCCc3nc(C)c(C)cc32)cc1`, the activity, negative = inhibition was 24.5% [at 11.4 µM] (inactive).
As for `COCCCNC(=O)CN(c1ccc(OC)cc1)S(=O)(=O)c1ccc(NC(C)=O)cc1`, the AC50 was 15.8 µM (active).
Still for that read-out and setting: the figure for `CCOc1cc(S(=O)(=O)N(Cc2ccccc2)Cc2ccccc2)c(OCC)cc1-n1cnnn1` is 11.2 µM (active).
In the case of `CC1(C)[C@@H]2CC[C@]1(C)[C@@H](OC(=O)CSC#N)C2`, the activity, negative = inhibition was -26.6% [at 11.4 µM] (inactive).
With `CN(C)Cc1ccccc1-c1ccc2ncnc(NCc3ccccc3)c2c1`, the “activity, negative = inhibition” value is -37.6% (inactive).
Take `COc1ccc2[nH]cc(CCNc3ncncc3-c3ccc(N(C)C)cc3)c2c1`: the AC50 was 1.58 µM (active).
As for `CCC(=O)Nc1cc2c(cc1C(=O)c1ccccc1)OCCO2`, the AC50 was 14.1 µM (active).
The same measure, in the same setting: the figure for `CN(C)C(=C(C#N)C#N)N1CCN(c2ccc(Cl)c(Cl)c2)CC1` is 10 µM (active); for `CC(NC(=O)Cn1cnc([N+](=O)[O-])n1)c1ccccc1` (centres undefined) it is 39.8 µM (active).
Turning to `Cc1ccc2ccccc2c1CSc1nc(N)nc2c1ncn2CC(C)C`, the AC50 is 3.98 µM (active).
Still for that read-out and setting: the figure for `COc1ccccc1CC(=O)Nc1cc2oc3ccccc3c2cc1OC` is 6.31 µM (active).
Still for that read-out and setting: the figure for `O=c1c(-c2cccc(Cl)c2)nc2cncnc2n1Cc1ccccc1Cl` is 5.01 µM (active).
As to `O=c1cc(-c2ccccc2)oc2cc(O)c(O)c(O)c12`, the “activity, negative = inhibition” value was -2.25% (inactive).
In the case of `COc1cccc(Nc2ncc3nc(C)c(=O)n(C4CC4)c3n2)c1`, the “activity, negative = inhibition” value is -10.3% (inactive).
As to `O=C(NCCN1CCOCC1)c1csc2c1CCCCC2`, the concentration at half-maximal activity (AC50) is 28.2 µM (active).
As to `O=C(c1cnccn1)N1CCC2(CCCN(Cc3nccs3)C2)CC1`, the AC50 was 15.8 µM (active).
In the case of `Cc1cccc(-c2n[nH]c([N+](=O)[O-])n2)c1`, the “activity, negative = inhibition” value was -14.2% (inactive).
`O=C(O)/C(=C\c1ccc(O)cc1)c1cccc2ccccc12`: the activity, negative = inhibition was -11.8% [at 11.4 µM] (inactive).
For the compound `C[C@H](C(=O)c1ccncc1)c1ccccn1`, the activity, negative = inhibition was -37.2% [at 11.4 µM] (inactive).
Consider `CC(C)(Oc1ccc(CCNC(=O)c2ccc(Cl)cc2)cc1)C(=O)O`, for which the activity, negative = inhibition was -13.4% [at 25.6 µM] (inactive).
Consider `COc1ccc(S(=O)(=O)NC2(C(F)(F)F)N=C3SCCN3C2=O)cc1` (centres undefined), for which the AC50 is 22.4 µM (active).
On the same count and under the same terms, the figure for `COc1ccc(C(=O)NCC(=O)OCc2cccc(Br)c2)cc1` is 3.55 µM (active).
In the case of `COc1ccccc1CN1CCC2(CC1)CCN(C(=O)c1cccn1C)CC2`, the “activity, negative = inhibition” value is 2.93% (inactive).
`O=C(Nc1cccc(-c2cnc3ccccc3n2)c1)c1ccc(Cl)cc1`: the “activity, negative = inhibition” value was 12.6% (inactive).
Take `CC(C)Cn1cnc2c(SCc3ccc(Cl)cc3Cl)nc(N)nc21`: the AC50 was 2 µM (active).
Take `Cc1cccc(NC(=O)CSc2nc(-c3ccccc3)c(C#N)c(=O)[nH]2)c1C`: the AC50 is 14.1 µM (active).
For `COC(=O)N1CCC2(CC1)CN(c1ccccc1)C2`, the AC50 was 6.31 µM (active).
On to `CC1CCCCN1c1cc(C#N)c(C#N)cc1[N+](=O)[O-]` (centres undefined), for which the AC50 was 4.47 µM (active).
With `O=C(N/N=C/c1cccnc1)c1ccc([N+](=O)[O-])cc1`, the “activity, negative = inhibition” value was -8.35% (inactive).
Same read-out and setting: the figure for `O=C(c1ccco1)N1CCC[C@@]2(CCN(Cc3ccccc3)C2)C1` is -21.5% (inactive).
The same measure, in the same setting: the figure for `CCNc1ncc2nc(-c3ccc(Cl)cc3)c(=O)n(Cc3cccc(OC)c3)c2n1` is 11.2% (inactive).
As for `CCOC(=O)c1c(C)nc2sc3c(=O)n(-c4ccc(C(C)=O)cc4)nnc3c2c1-c1ccc(Cl)cc1`, the “activity, negative = inhibition” value is -21.6% (inactive).
In the case of `O=C(c1cnc(N2CCN(c3ncccn3)CC2)c2ccccc12)N1CCN(c2ccccn2)CC1`, the AC50 is 5.01 µM (active).
With `CCOC(=O)N1CCN(C(=O)CNCc2cccs2)CC1`, the “activity, negative = inhibition” value was -4.3% (inactive).
For the compound `CCOc1ccc(NC(=S)NC(=O)/C=C/c2ccc(OC)c(OC)c2)c([N+](=O)[O-])c1`, the “activity, negative = inhibition” value was -44.3% (inactive).
In the case of `COc1ccccc1CNc1ncncc1-c1ccccc1C(F)(F)F`, the AC50 was 1.58 µM (active).
On to `O=c1c(CCc2ccccc2)nc2cncnc2n1Cc1ccc(F)cc1`, for which the AC50 was 6.31 µM (active).
Still for that read-out and setting: the figure for `O=C(Nc1cccc(C(F)(F)F)c1)N(Cc1ccc(Cl)cc1)CC(O)C(F)(F)F` (centres undefined) is 3.98 µM (active).
For the compound `CCN(c1ccccc1)S(=O)(=O)c1ccc(NC(=S)NC(=O)c2cccs2)cc1`, the AC50 is 3.98 µM (active).
In the case of `CCOc1c2ccc(C(=O)NC3CCCc4ccccc43)cc2nn1C` (centres undefined), the “activity, negative = inhibition” value is -18.9% (inactive).
Consider `COc1cccc(C2=NOC(C(=O)Nc3cccnc3)C2)c1` (centres undefined), for which the AC50 is 10 µM (active).
With `N[C@H](CO)C(=O)NCC(=O)O` (H-[dS]-Gly-OH), the activity, negative = inhibition is 19% [at 11.4 µM] (inactive).

One may read the AC50 as the concentration at which the activity in the assay is half-maximal.
